Compound activity (PubChem)
Pf growth 96h: P. falciparum growth inhibition at 96 hour, primary screen for plastid delayed-death inhibitors. Potency, µM (highest dose often 28.7 µM), most hits filed as inhibitors. 320,000 compounds, 6.9% hits. P. falciparum luciferase reporter growth, 96 h
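Two parasite generations (96 h, 37 C, 5% CO2) of compound exposure in infected erythrocytes (0.05% parasitemia, 2% hematocrit). Luciferase-reporter P. falciparum; decreased luminescence indicates inhibited growth, aimed at apicoplast-acting delayed death.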
Shiga inhibitor: inhibitors of Shiga toxin in Vero cells. Vero cells, Shiga toxin protein synthesis inhibition reporter. inhibition, % at 38.7 µM. 290,000 compounds, 9.2% hits; in the data active means inhibition mostly above about 28%, no sharp cut-off; inactive means mostly below about 43%
CHX counter: counter-screen hit for Shiga toxin inhibitors, cycloheximide; cell reporter, cycloheximide protein synthesis inhibition counterscreen; max response, %; 300,000 compounds, 12% hits; AID 2314; in the data active means max response mostly above about 13%, no sharp cut-off; inactive means mostly below about 14%; further: read at 38.3 µM for the half of the compounds with a filed dose
NS1 function inh: influenza NS1 inhibition; Potency, µM (titrated, usually from 46.1 µM); 270,000 compounds, 0.4% hits; calls by dose curve; further: actives are rising curves; nearly all actives have a fitted effect of over 50% in size
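Read-out: OD600 growth recovery of NS1-expressing budding yeast. Cells grown overnight at 30C in -URA glucose medium, washed, resuspended and diluted 1:100 in 2% galactose assay medium, pH 6.0. Same strain lacking NS1 served as positive control.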
Sm TGR inh: S. mansoni TGR enzyme inhibition; Q962Y6; Potency, µM (highest dose often 114 µM), most hits filed as inhibitors; purified TGR, DTNB reduction, TNB absorbance 405 nm; 360,000 compounds, 3% hits; further: nearly all actives have a fitted effect of over 60% in size
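Kinetic colorimetric format: TGR-catalysed, NADPH-driven DTNB reduction monitored via TNB absorbance. Enzyme dispensed at 20 nM; compound exposure 15 min at room temperature before reaction start.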
Pf growth 48h: P. falciparum growth inhibition at 48 hours (one generation) | P. falciparum luciferase growth in erythrocytes, 48 h | Potency, µM (top dose mostly 28.7 µM), hits mostly inhibitors | 310,000 compounds, 5.9% hits | AID 504832
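Luciferase-expressing P. falciparum in infected erythrocytes (2% hematocrit, 0.1% parasitemia final) in RPMI 1640/0.5% Albumax were exposed to compound for 48 hours at 37 C, 5% CO2; growth read as luminescence.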
Each line names hits and unclear results; the compound was inactive in the other large screens. Hits are enriched below; roughly 21% of the tested compounds scored in any of these assays. Unless noted, the call rests on the fitted dose curve; in most records, active means well fitted curve in the direction sought with a large enough effect; inconclusive means small, poorly fitted or top-dose-only effect, or another doubt; inactive means no such curve, though single readings can be large; an effect the other way counts as inactive or inconclusive.

COCCN(C(=O)COC(=O)c1ccc2[nH]c(C)c(C)c2c1)c1c(N)n(Cc2ccccc2)c(=O)[nH]c1=O	Pf growth 96h inconclusive, Pf growth 48h inconclusive (no result: Shiga inhibitor, CHX counter, NS1 function inh)
CCOC(=O)c1c(C)c(-c2ccccc2)n(CC(=O)NCc2cccc(OC)c2)c1C	none (no result: Pf growth 96h, Shiga inhibitor, CHX counter, NS1 function inh, Pf growth 48h)
Cc1ccc(-n2nnnc2SCC(=O)NCCc2ccccc2)cc1C	none (no result: Pf growth 96h, Shiga inhibitor, CHX counter, NS1 function inh, Pf growth 48h)
O=C1C2C3C=CC(CC3)C2C(=O)N1/N=C/c1ccccc1O (centres undefined)	CHX counter 20
COc1cc2cc(C(c3nnnn3C3CCCC3)N3CCCCCC3)c(=O)[nH]c2cc1OC (centres undefined)	Sm TGR inh 35µM, Pf growth 48h inconclusive
CC12CN3CN(C1)CC(c1ccccc1)(C3)C2=O	none
COc1cccc(/C=N/n2c(N)nc3ccccc32)c1OC	CHX counter 25.4, Pf growth 48h inconclusive (no result: Pf growth 96h)
O=S(=O)(O)c1cc(N=[N+]([O-])c2cc(S(=O)(=O)O)c3ccccc3c2)cc2ccccc12	none (no result: Pf growth 96h, Shiga inhibitor, CHX counter, Sm TGR inh, Pf growth 48h)
COc1ccc(NC(=O)NC2CCCc3ccccc32)cc1OC (centres undefined)	Shiga inhibitor 31.0, CHX counter 33.5
CCCCc1nc2cc(C(=O)N3CCNC(=O)C3)ccc2o1	Pf growth 96h inconclusive, CHX counter 14
CC(C)CSc1nc(N2CCOCC2)c2c(c1C#N)CC(C)(C)SC2	Pf growth 96h inconclusive, Pf growth 48h 9.28µM
Cc1cccnc1Nc1nc(-c2ccc(F)cc2)cs1	Shiga inhibitor 103.1, CHX counter 57.0
Fc1ccc(CNC(=S)NCc2ccccc2)cc1	Pf growth 96h inconclusive, Pf growth 48h inconclusive
CCCCN(C)CCNC(=O)Cn1c(=O)sc2ccccc21	Pf growth 96h 8.3µM (no result: Pf growth 48h)
O=C(O)c1cn(Cc2cccnc2)c(=O)c2ccccc12	Pf growth 48h inconclusive (no result: NS1 function inh)
Cc1ccccc1N1CCN(C2CCCN(C(=O)c3csc(C(C)C)n3)C2)CC1 (centres undefined)	Pf growth 96h inconclusive
O=C(Nc1cccnc1)c1noc2c1CCCC2	Shiga inhibitor 85.4, CHX counter 46.8
CC(=O)Oc1ccccc1/C=C/c1nc2ccccc2c(=O)o1	Pf growth 48h 1.47µM
CN1CCSc2ccc(C(=O)NCc3ccccc3F)cc21	Shiga inhibitor 35, CHX counter 28
Cn1cc(C(=O)O)c(=O)c2cc(S(=O)(=O)N3CCCCC3)ccc21	none (no result: Pf growth 96h, Shiga inhibitor, CHX counter, NS1 function inh, Pf growth 48h)
Cc1nn2c(Nc3ccccc3)c3c(nc2c1-c1ccccc1)CCC3	Pf growth 96h 5.86µM
Cc1oc(-c2cccc(Cl)c2)nc1CSc1nnc(C)n2c1cc1occc12	none (no result: Pf growth 96h, Shiga inhibitor, CHX counter, NS1 function inh, Pf growth 48h)
Cc1[nH]n(-c2ccccc2)c(=O)c1/C=N/c1nn[nH]n1	none
CN(C)c1ccc(/C=N/NC(=O)c2sccc2-n2cccc2)cc1	Shiga inhibitor 98, CHX counter 39, Pf growth 48h inconclusive (no result: NS1 function inh)
COc1ccccc1-c1cc(C(=O)NC(C)C)no1	Shiga inhibitor 83, CHX counter 34
COc1cc(CN2CCN(C(=O)c3cccc4ccccc34)CC2)cc(OC)c1O	Pf growth 96h 15µM, Sm TGR inh 6.3µM (no result: Shiga inhibitor)
COc1ccc(/C=C/C(=O)C2CC2)cc1Cn1nc(C)c([N+](=O)[O-])c1C	none
Nc1ccn([C@@H]2O[C@H](CO)[C@@H](O)[C@@H]2O)c(=O)n1	none
O=C(CCOc1ccccc1)Nc1ccccc1	Pf growth 96h 12µM, CHX counter 27
OC(CNC1CCCC1)COc1ccc(Cl)cc1 (centres undefined)	Pf growth 48h 15µM
Cc1cccc2c1c1ccc3c(c1n2C)C(=O)C=CC3=O	Pf growth 96h inconclusive, Sm TGR inh 2.5µM, Pf growth 48h 12µM
Cc1cc(C)cc(NC(=S)/N=C(\N)Nc2nc(C)c3ccccc3n2)c1	Pf growth 96h 13.1µM, Pf growth 48h inconclusive
COc1cc2cc(C(c3nnnn3C3CCCC3)N3CCCCC3)c(=O)[nH]c2cc1OC (centres undefined)	none
Cc1ccc(C(=O)Nc2nc3ccccc3c(=O)s2)cc1	Shiga inhibitor 101, CHX counter 43
O=C(Cc1ccc(Cl)cc1)c1ccc(O)cc1	Shiga inhibitor 110.4, CHX counter 48.2
N#Cc1nc(COc2ccccc2Cl)oc1N1CCCCCC1	Pf growth 96h inconclusive
O=C(c1c[nH]c(C(=O)C(Cl)(Cl)Cl)c1)c1ccccc1Br	Pf growth 96h inconclusive, Pf growth 48h 13.1µM (no result: NS1 function inh)
CN(Cc1ccccc1)C(=O)CSc1nc2ccccc2c(=O)n1Cc1ccco1	Pf growth 96h inconclusive, CHX counter 38
N#Cc1cccc(C(c2nnnn2C2CCCC2)N2CCCCCC2)c1 (centres undefined)	Pf growth 96h 11.7µM, Pf growth 48h inconclusive
CC(C)CN(C(=O)CCC1CCCCC1)c1c(N)n(CC(C)C)c(=O)[nH]c1=O	Pf growth 96h inconclusive (no result: Shiga inhibitor, CHX counter, NS1 function inh)
COc1ccc(-c2nnc(NC(=O)C3CCCN3S(=O)(=O)c3cccs3)o2)cc1 (centres undefined)	none (no result: Shiga inhibitor, CHX counter, NS1 function inh)
Cc1cc(C)c2nc(NNC(=O)c3cc(-c4cccs4)nc4ccccc34)sc2c1	Pf growth 96h 3.3µM, Pf growth 48h 1.9µM
Cc1cccc(-n2c(N)cc(=O)nc2SCC(=O)Nc2ccc(F)cc2)c1C	none (no result: Pf growth 96h, Shiga inhibitor, CHX counter, NS1 function inh, Pf growth 48h)
COc1ccc(N(CC(=O)N2CCN(c3cc(C)ccc3C)CC2)S(=O)(=O)c2c(C)noc2C)cc1	Pf growth 96h 13.1µM, Pf growth 48h 9.28µM
COc1ccc(OC)c(Nc2cc(C(=O)NCCCN3CCOCC3)c3ccccc3n2)c1	Pf growth 48h inconclusive (no result: Pf growth 96h)
Cc1ccc(NC(=O)C(=O)NCCc2c[nH]c3ccccc23)c(C)c1	none (no result: NS1 function inh)
C=CCNCCOCCOc1ccccc1-c1ccccc1	Shiga inhibitor 97, CHX counter 20, Pf growth 48h inconclusive
COc1ccccc1C1=Nn2c(nnc2-c2ccccc2C)SC1	none (no result: Pf growth 96h, NS1 function inh, Sm TGR inh, Pf growth 48h)
Cc1ccc(-n2nc(C(=O)Nc3ccc(C)c(F)c3)c3c4ccccc4n(C)c3c2=O)cc1	none (no result: Pf growth 96h, Shiga inhibitor, CHX counter, NS1 function inh, Pf growth 48h)
